Measured values from PubChem BioAssay AID488890 (Southern Research Specialized Biocontainment Screening …, 2010).
Among all 320,000 compounds or so, about 1,300 (0.41%) were called active. Roughly 3% stayed inconclusive and do not appear here. How the calls were made is not given here. A selection follows. Potency and affinity values are given separately.

Experiment: growth inhibition of non-replicating M. tuberculosis (AID 488890);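 further: plate controls were DMSO cells for no effect and high antibiotic wells for full effect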
Settings: Mycobacterium tuberculosis non-replicating, at 25 µM, stronger effect = higher value

| SMILES | inhibition [%] |
| --- | --- |
| COc1ccc(C(=O)O/N=C(/c2cccs2)C(C)(C)C)cc1 | 35.7 |
| COc1ccc(-c2nnc(NC(=O)Cc3ccccc3)s2)c(OC)c1 | 6.43 |
| O=C(Nc1nncs1)c1cc2c(s1)CCC2 | 2 |
| COc1ccc(CCNc2nc(-c3ccncc3)cs2)cc1OC | 15.7 |
| O=C(Nc1nc(-c2ccncc2)cs1)c1ccco1 | -9.61 |
| O=C(CCS(=O)(=O)c1ccccc1)Nc1nc(-c2ccc(F)cc2)cs1 | 0.28 |
| COc1ccc(CCNc2nc(-c3cccnc3)cs2)cc1OC | -6.11 |
| O=C(CCS(=O)(=O)c1ccccc1)Nc1nc(-c2cccs2)cs1 | 75.7 |
| Cc1cccc(Nc2nc(-c3ccc(F)cc3)cs2)n1 | 18.9 |
| Cc1cccc(Nc2nc(-c3cccs3)cs2)n1 | 3.92 |
| O=C(Nc1nc(-c2ccccc2)cs1)c1ccco1 | 11.8 |
| O=C1CC(/C=C/c2ccc([N+](=O)[O-])cc2)=Nc2ccccc2N1 | 30.3 |
| Cc1ccc(C)c(N2N=C(C(=O)O)CCC2=O)c1 | -0.55 |
| Cc1cc(N2CCN(c3ccccc3)CC2)n2nnnc2n1 | -6.03 |
| O=C(c1nc2ccccn2c1CNCCCn1nnc2ccccc21)N1CCOCC1 | -59.9 |
| O=C(CSc1nnc(-c2ccncc2)o1)Nc1ccccc1Cl | -10.3 |
| Cc1cc(C)cc(N(CCC#N)C(=O)CSc2ncnc3sccc23)c1 | 7.69 |
| Cc1ccc(C(=O)N[C@H](C(=O)N2CCN(c3ccccc3F)CC2)C(C)C)cc1 | 9.21 |
| COc1ccc2cc(C(=O)C3CCCN(C(=O)c4snnc4C)C3)ccc2c1 (stereo unspecified) | 16.9 |
| O=C(O)c1ccc2noc(-c3ccccc3)c2c1 | 26.3 |
| COc1ccc(CNC(=O)CN(C(=O)CCC(=O)Nc2ccccn2)c2ccccc2OC)cc1 | 10.4 |
| c1ccc(-c2csc(Nc3cccnc3)n2)nc1 | 24.5 |
| c1ccc(Nc2nc(-c3ccncc3)cs2)cc1 | 0.69 |
| CC(C)(C)[C@H](N)C(=O)N[C@H]1CCC2C3CC=C4C[C@@H](O)CC[C@]4(C)C3CC[C@@]21C (stereo partly specified) | 67.1 |

| SMILES | inhibition [%] |
| --- | --- |
| CC(C)OC(=O)c1cc(C(=O)c2cc(Br)ccc2O)coc1=N | 76.9 |
| COC(=O)c1cc(C(=O)c2cc(Cl)ccc2O)coc1=N | 36 |
| COc1cc(OC)cc(-c2nnc(NC(=O)CCS(=O)(=O)c3ccccc3)o2)c1 | 78.9 |
| O=C(Cc1ccccc1)Nc1nnc(-c2ccco2)o1 | -4.54 |
| CC(=O)Nc1nnc(-c2ccco2)o1 | 4.52 |
| Cc1ccccc1C(=O)Nc1nnc(-c2ccco2)s1 | -20.8 |
| CCCCN(C(=O)CSCC(=O)Nc1ccc(OC)cc1)c1c(N)n(Cc2ccccc2)c(=O)[nH]c1=O | 33 |
| Cc1ccc[n+](CC(=O)Nc2nc3ccccc3s2)c1 | 2.08 |
| CN(C(=O)CN1CC=C(c2ccccc2)CC1)c1c(N)n(Cc2ccccc2)c(=O)[nH]c1=O | 8.33 |
| CN(C(=O)COC(=O)Cc1c(Cl)cccc1Cl)C1CCS(=O)(=O)C1 (stereo unspecified) | -4.22 |
| CCC(=O)Nc1ccc2ccccc2c1 | 14.1 |
| CCCCCC(=O)Nc1ccc2ccccc2c1 | 58.5 |
| CCCCn1c(N)c(N(Cc2ccccc2OC)C(=O)c2ccc(N3CCCC3=O)cc2)c(=O)[nH]c1=O | 18.9 |
| N#CCSc1ncccc1-c1nc2ccccc2[nH]1 | -0.28 |
| Cc1ccc(Nc2cccccc2=O)cc1 | 16.8 |
| Nc1ccccc1Nc1cccc(C(F)(F)F)c1 | 47 |
| c1ccc(Nc2cccc3c(Nc4ccccc4)cccc23)cc1 | 42.5 |
| Cc1ccc(Nc2ccccc2)cc1 | 1.99 |
| c1ccc(Nc2ccccc2)cc1 | 6.24 |
| Nc1cccc(Nc2ccccc2)c1 | 2.41 |
| COc1ccc(Nc2ccccc2C(=O)O)cc1 | 3.87 |
| COc1ccc(Nc2cccccc2=O)cc1 | 3.01 |
| Cn1nc(C(=O)NNC(=O)c2cccc(Cl)c2)ccc1=O | 1.12 |
| O=S(=O)(NC1=NCCCCC1)c1cc(F)ccc1F | -1.39 |

| SMILES | inhibition [%] |
| --- | --- |
| CC1(C)Oc2ccc(C(=O)N/N=C/c3ccc(O)cc3)cc2NC1=O | 4.72 |
| CC(Sc1n[nH]c(N)n1)C(=O)Nc1cccc2ccccc12 (stereo unspecified) | 11 |
| Cc1nn(-c2ccccc2)c(C)c1/C=N/NC(=O)c1cc(-c2cccs2)[nH]n1 | 47.5 |
| O=C(Nc1cccc(Br)c1)c1ccc2nc(N3C(=O)CCC3=O)sc2c1 | 3.99 |
| Nc1c(C(=O)c2ccccc2)sc(Nc2ccccc2)c1S(=O)(=O)c1ccccc1 | 12.2 |
| COCCCC1CCN(C(=O)C2CCC(=O)N(C3CCCC3)C2)CC1 (stereo unspecified) | -6.84 |
| CCNc1nc(=S)nc(NC(C)C)[nH]1 | -23 |
| CC(=O)Nc1ccc(C(=O)OCc2ccc(F)cc2Cl)cc1 | 50 |
| COc1ccc(NC(=O)/C(C#N)=C/c2c(C)nn(-c3ccc(F)cc3)c2Cl)cc1OC | 9.54 |
| CCN(CC)S(=O)(=O)c1ccc(N2CC(C(=O)NCCc3ccc(Cl)cc3)CC2=O)cc1 (stereo unspecified) | 28.6 |
| O=C(N/N=C/c1ccc(F)cc1)c1c(O)c2ccccc2[nH]c1=O | 25.9 |
| O=C(N/N=C/c1ccccc1)c1c(O)c2ccccc2[nH]c1=O | 58.7 |
| Cc1ccc(NC(=S)N(CCCN2CCOCC2)Cc2cccnc2)cc1C | -0.2 |
| CSCCC(NC(=O)OCc1ccccc1)C(=O)O (stereo unspecified) | -8.32 |
| Cc1ccc(SCC(=O)c2cc(C)c(O)c(C)c2)cc1 | 0.12 |
| Nc1ccc(O)c2c(=O)cc(-c3ccccc3Cl)oc12 | -0.68 |
| O=c1cc(-c2ccccc2Cl)oc2c(Br)ccc(O)c12 | -2.73 |
| O=c1cc(-c2ccccc2Cl)oc2cccc(O)c12 | -8.34 |
| Nc1ccc2oc(-c3ccccc3Cl)cc(=O)c2c1O | -0.76 |
| COc1ccc(-c2[nH]nc3c2C(c2ccc(OC(=O)N4CCOCC4)cc2)C(C#N)=C(N)O3)cc1 (stereo unspecified) | 13.2 |
| CCc1cccc(C)c1NC(=O)CN(C)Cc1ccccc1F | 23.6 |
| C[C@H](CO)N1C[C@H](C)[C@@H](CN(C)C(=O)Nc2ccc(C(F)(F)F)cc2)Oc2c(NC(=O)Nc3ccccc3)cccc2C1=O | 32.4 |
| CC1CCN(CCCOc2ccc(Br)cc2Cl)CC1 | 33.5 |
| Cc1ccc(OCCCCN2CCC(C)CC2)c(Br)c1 | 49.3 |

| SMILES | inhibition [%] |
| --- | --- |
| Cc1ccc(C)c(NC(=S)NCCc2c[nH]c3ccccc23)c1 | 67 |
| c1ccc2[nH]c(SCc3cn4ccccc4n3)nc2c1 | -0.59 |
| O=[N+]([O-])c1ccc2nc(SCc3cn4cccnc4n3)[nH]c2c1 | -20.2 |
| NC(=O)CSc1nc2ccc([N+](=O)[O-])cc2[nH]1 | 3.31 |
| Clc1ccc2nc(CSc3ncn[nH]3)cn2c1 | -31.7 |
| CCC(CO)NCc1sccc1C (stereo unspecified) | -5.31 |
| Cc1cccc(C(=O)NC(=S)Nc2ccc(S(=O)(=O)N3CCN(C)CC3)cc2)c1 | 52.2 |
| Cc1c(O)ccc(/C=N/Nc2ncccc2[N+](=O)[O-])c1O | -1.95 |
| O=[N+]([O-])c1cc(/C=N\Nc2ccccn2)ccc1Cl | -14.6 |
| COc1cc(/C=N/Nc2nc3ccccc3s2)cc([N+](=O)[O-])c1O | 22 |
| O=C(N/N=C/c1cc(Cl)cc([N+](=O)[O-])c1O)c1cc(-c2ccccn2)nc2ccccc12 | 4.78 |
| Cc1cc(C(=O)N/N=C/c2cc(Cl)cc([N+](=O)[O-])c2O)c2ccccc2n1 | 54.6 |
| COc1cccc(/C=N/Nc2ncccc2[N+](=O)[O-])c1OC | 1.4 |
| CN(C(=O)COC(=O)c1ccccc1SCC(=O)N1CCCC1)C1CCS(=O)(=O)C1 (stereo unspecified) | -9.96 |
| Cc1ccccc1CCNC(=O)C1CC(O)CN1C(=O)Nc1ccccc1 (stereo unspecified) | -7.09 |
| O=S(=O)(NCc1ccccc1F)c1cccc(S(=O)(=O)N2CCOCC2)c1 | -6.99 |
| O=C(NC(=S)Nc1ccc(Cl)cn1)c1cc([N+](=O)[O-])ccc1N1CCOCC1 | 5.35 |
| Cc1ccc(S(=O)(=O)N2CCN(C(=O)c3ccccc3)CC2)cc1 | 9.38 |
| COc1ccc(CCNC(=O)C(=O)c2c(C)[nH]c3ccccc23)cc1 | 12 |
| O=C(NCCc1ccccc1)c1ccc(Br)o1 | 73.4 |
| NC(=O)NCCC1=CCCCC1 | -8.64 |
| O=C(NCCC1=CCCCC1)c1ccc(Cl)cc1 | 76.5 |
| COc1ccc(C(=O)NCCC2=CCCCC2)cc1 | 71.4 |
| CCN(CC)C(=O)c1cccc(NC(=O)c2cc(-c3ccccn3)nc3ccccc23)c1 | 57 |

| SMILES | inhibition [%] |
| --- | --- |
| Cc1nnc2sc(SCC(=O)Nc3ccc(Br)cc3)nn2c1=O | -4.78 |
| CCOc1ccccc1C(=O)NC1CC2CCCC(C1)N2C1CC1 (stereo unspecified) | 0.26 |
| CCOc1ccc(S(=O)(=O)N2CCOCC2)cc1NC(=O)CN1C(=O)NC(C)(c2ccccc2)C1=O (stereo unspecified) | 6.19 |
| Cc1nc(Sc2ccccc2)c(C#N)c(C)c1[N+](=O)[O-] | 16.8 |
| Nc1ncnc(Sc2ccccc2)c1[N+](=O)[O-] | 67.8 |
| C#CCN(CC=C)C(=O)c1ccc(OC2CCN(S(=O)(=O)N(C)C)CC2)cc1 | -9.64 |
| Cc1cccc(NC(=O)C2COc3ccccc3O2)n1 (stereo unspecified) | 75.7 |
| O=C(C1COc2ccccc2O1)N1CCCC1 (stereo unspecified) | 70.2 |
| O=C(Nc1ccncc1)C1COc2ccccc2O1 (stereo unspecified) | 29.1 |
| Cc1ccnc(NC(=O)C2COc3ccccc3O2)c1 (stereo unspecified) | 2.12 |
| CC1CCCN(C(=O)C2COc3ccccc3O2)C1 (stereo unspecified) | 57.7 |
| O=C(Nc1ccccn1)C1COc2ccccc2O1 (stereo unspecified) | 77 |
| O=C(COC(=O)C1COc2ccccc2O1)Nc1cccc(Cl)c1 (stereo unspecified) | 6.42 |
| O=C(CCC1COc2ccccc2O1)Nc1ccc(Cl)cn1 (stereo unspecified) | 79.7 |
| CCOC(=O)CNC(=O)CN1CCC(c2nc3ccccc3[nH]2)CC1 | -5.38 |
| COc1ccc(N/C=C/C(=O)c2ccc(Oc3ncccn3)cc2)cc1 | -0.22 |
| C/C(CC(=O)NC1CCCCC1)=N\NC(=O)Cc1ccc(-c2ccccc2)cc1 | 9.13 |
| O=C(C1=C[C@@H](c2ccccc2)C[C@@H](OCc2ccc(CO)cc2)O1)N1CCN(Cc2ccc3c(c2)OCO3)CC1 | 38.2 |
| O=C(CNC(=O)Cc1ccccc1)NCC(=O)OCc1ccc(C(=O)c2ccccc2)cc1 | 4.67 |
| COc1ccc(-n2nc(C(=O)NCC(=O)NCc3cccc(F)c3)c3ccccc3c2=O)cc1Cl | -7.9 |
